Laboratory results published in paper PMC5540273 (PLoS ONE, 2017).

Each compound was assayed on PRKD2. Details: concentration: 1 μM, replicates: in singlicate; n = 1.
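Further: KINOMEscan kinase panel screen.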

Row | Compound | %Inh
1 | CN1C(=O)C(Nc2ccc(Cl)c(C(=O)O)c2)=C(c2ccc(Cl)cc2)C1=O [SB-404290] | 6%
2 | Cn1cncc1-c1ccc2ncnc(Nc3ccc(OCc4ccccc4)cc3)c2c1 [GW320571] | 5%
3 | COc1cc2ncn(-c3cc(OCC4CCCO4)c(C(N)=O)s3)c2cc1OC (centres unmarked) [GSK204607] | 0%
4 | Cc1cccc(-c2nc(Nc3ccncc3)c3ccccc3n2)n1 [GW855857] | 99%
5 | CC1=C(C(=O)Nc2cc3cn[nH]c3cc2F)C(c2ccc(C(F)(F)F)cc2)CC(=O)N1 (centres unmarked) [GSK429286] | 4%
6 | CS(=O)(=O)c1ccc(-c2nc3n(c2-c2ccncc2)CCC3)cc1 [SKF-105942] | 0%
7 | COc1ccccc1-c1ccc2c(NC(=O)C3CC3)n[nH]c2n1 [SB-711239] | 11%
8 | COc1cc2ncnc(Nc3ccc4nc(-c5ccccc5)[nH]c4c3)c2cc1OC.Cl [GW282450] | 5%
9 | COc1cc(Nc2nccc(N3CCC(NC(=O)Nc4cc(C)ccc4C)C3)n2)cc(OC)c1OC (centres unmarked) [GSK1379762] | 0%
10 | CC(C)(C)c1ccc(C(=O)Nc2cn3cc(Cl)ccc3n2)cc1 | 0%
11 | Cl.c1ccc(-c2n[nH]cc2-c2ccnc(-c3ccc(CN4CCOCC4)cc3)c2)nc1 [GW776245] | 44%
12 | CCn1c(-c2cccnc2O)nc2cnccc21 [SB-736715] | 0%
13 | Cc1ccc(NC(=O)Nc2cc(C(C)(C)C)nn2-c2ccccc2)cc1 [GSK1014915] | 0%
14 | O=C(Nc1n[nH]c2nc(-c3nccs3)c(Br)cc12)C1CC1 [SB-742251] | 0%
15 | Cc1ccc(C(=O)Nc2ccc(Nc3ccnc4cc(-c5ccccn5)ccc34)cc2O)cc1.Cl [GW440146] | 0%
16 | O=C(Nc1n[nH]c2cc(-c3cccc(F)c3F)ccc12)C1CC1 [SB-733894] | 0%
17 | O=S(=O)(c1ccc(-c2ccnc3[nH]ccc23)cc1)N1CCCC1 [GSK846226] | 3%

Row | Compound | %Inh
18 | Cc1nnc(-c2ccc3occ(-c4ccc(S(C)=O)cc4)c3c2)[nH]1 (centres unmarked) | 4%
19 | COc1cccc(-c2cc(-c3c[nH]nc3-c3ccccn3)ccn2)c1 [GW680338] | 47%
20 | Cc1c(O)cccc1Nc1ccnc2ccc(C(F)(F)F)cc12.Cl [GW466413] | 0%
21 | CCCc1ccc(S(=O)(=O)NC2CCN(c3ccnc(Nc4ccc(F)cc4)n3)C2)cc1 (centres unmarked) [GSK1379715] | 0%
22 | COc1cc2nccc(Nc3ccc(NC(=O)c4ccc(C)cc4)c(O)c3)c2cc1OC.Cl [GW440132] | 0%
23 | Cn1ccc2ncnc(Oc3ccc(Nc4nc5ccccc5[nH]4)cc3)c21 | 8%
24 | Cc1csc(-c2nc(Nc3ccncc3)c3ccccc3n2)n1 [GW869640] | 78%
25 | O=C(O)COc1ncnc2cc(-c3ccc4[nH]ncc4c3)sc12 | 0%
26 | COc1ccc(C2=C(Nc3cccc(C(=O)O)c3)C(=O)NC2=O)cc1 [SB-390765] | 0%
27 | Cc1cc(-c2ccc3c(c2)CC[C@@H](N[C@@H](C)c2ccccc2)C3)cnc1N.Cl [GW412617] | 21%
28 | Nc1ncnc2[nH]c(-c3ccccc3)nc12 [AH5015] | 0%
29 | COc1ccc2nc(-c3cccc(C)n3)nc(Nc3ccncc3)c2c1 [GSK204919] | 98.8%
30 | Cl.Oc1ccc(-c2nc(-c3ccccc3)[nH]c2-c2ccncc2)cc1 [SB-428218] | 9%
31 | COc1cccc(NC(=O)NC2CCN(c3ccnc(Nc4ccc(F)cc4)n3)C2)c1 (centres unmarked) [GSK1379721] | 0%
32 | CS(=O)(=O)c1ccc(-c2c(-c3ncn[nH]3)sc(N3CCOCC3)c2C#N)cc1 | 11%
33 | Cn1ccc2ncnc(Oc3cccc(C(=O)Nc4ccccc4)c3)c21 | 9%
34 | CCn1c(-c2ccccn2)nc2cnccc21 [SB-736398] | 0%

The compounds below were run on PRKD3. Details: concentration: 1 μM, replicates: in singlicate; n = 1.

Row | Compound | %Inh
35 | CN1C(=O)C(Nc2ccc(Cl)c(C(=O)O)c2)=C(c2ccc(Cl)cc2)C1=O [SB-404290] | 0%
36 | Cn1cncc1-c1ccc2ncnc(Nc3ccc(OCc4ccccc4)cc3)c2c1 [GW320571] | 15%
37 | COc1cc2ncn(-c3cc(OCC4CCCO4)c(C(N)=O)s3)c2cc1OC (centres unmarked) [GSK204607] | 0%
38 | Cc1cccc(-c2nc(Nc3ccncc3)c3ccccc3n2)n1 [GW855857] | 69%
39 | CC1=C(C(=O)Nc2cc3cn[nH]c3cc2F)C(c2ccc(C(F)(F)F)cc2)CC(=O)N1 (centres unmarked) [GSK429286] | 0%
40 | CS(=O)(=O)c1ccc(-c2nc3n(c2-c2ccncc2)CCC3)cc1 [SKF-105942] | 0%
41 | COc1ccccc1-c1ccc2c(NC(=O)C3CC3)n[nH]c2n1 [SB-711239] | 30%
42 | COc1cc2ncnc(Nc3ccc4nc(-c5ccccc5)[nH]c4c3)c2cc1OC.Cl [GW282450] | 7%
43 | COc1cc(Nc2nccc(N3CCC(NC(=O)Nc4cc(C)ccc4C)C3)n2)cc(OC)c1OC (centres unmarked) [GSK1379762] | 37%
44 | CC(C)(C)c1ccc(C(=O)Nc2cn3cc(Cl)ccc3n2)cc1 | 0%
45 | Cl.c1ccc(-c2n[nH]cc2-c2ccnc(-c3ccc(CN4CCOCC4)cc3)c2)nc1 [GW776245] | 28%
46 | CCn1c(-c2cccnc2O)nc2cnccc21 [SB-736715] | 0%
47 | Cc1ccc(NC(=O)Nc2cc(C(C)(C)C)nn2-c2ccccc2)cc1 [GSK1014915] | 18%
48 | O=C(Nc1n[nH]c2nc(-c3nccs3)c(Br)cc12)C1CC1 [SB-742251] | 0%
49 | Cc1ccc(C(=O)Nc2ccc(Nc3ccnc4cc(-c5ccccn5)ccc34)cc2O)cc1.Cl [GW440146] | 18%
50 | O=C(Nc1n[nH]c2cc(-c3cccc(F)c3F)ccc12)C1CC1 [SB-733894] | 0%
51 | O=S(=O)(c1ccc(-c2ccnc3[nH]ccc23)cc1)N1CCCC1 [GSK846226] | 0%

Row | Compound | %Inh
52 | Cc1nnc(-c2ccc3occ(-c4ccc(S(C)=O)cc4)c3c2)[nH]1 (centres unmarked) | 0%
53 | COc1cccc(-c2cc(-c3c[nH]nc3-c3ccccn3)ccn2)c1 [GW680338] | 34%
54 | Cc1c(O)cccc1Nc1ccnc2ccc(C(F)(F)F)cc12.Cl [GW466413] | 0%
55 | CCCc1ccc(S(=O)(=O)NC2CCN(c3ccnc(Nc4ccc(F)cc4)n3)C2)cc1 (centres unmarked) [GSK1379715] | 0%
56 | COc1cc2nccc(Nc3ccc(NC(=O)c4ccc(C)cc4)c(O)c3)c2cc1OC.Cl [GW440132] | 0%
57 | Cn1ccc2ncnc(Oc3ccc(Nc4nc5ccccc5[nH]4)cc3)c21 | 0%
58 | Cc1csc(-c2nc(Nc3ccncc3)c3ccccc3n2)n1 [GW869640] | 71%
59 | O=C(O)COc1ncnc2cc(-c3ccc4[nH]ncc4c3)sc12 | 25%
60 | COc1ccc(C2=C(Nc3cccc(C(=O)O)c3)C(=O)NC2=O)cc1 [SB-390765] | 0%
61 | Cc1cc(-c2ccc3c(c2)CC[C@@H](N[C@@H](C)c2ccccc2)C3)cnc1N.Cl [GW412617] | 0%
62 | Nc1ncnc2[nH]c(-c3ccccc3)nc12 [AH5015] | 9%
63 | COc1ccc2nc(-c3cccc(C)n3)nc(Nc3ccncc3)c2c1 [GSK204919] | 100%
64 | Cl.Oc1ccc(-c2nc(-c3ccccc3)[nH]c2-c2ccncc2)cc1 [SB-428218] | 0%
65 | COc1cccc(NC(=O)NC2CCN(c3ccnc(Nc4ccc(F)cc4)n3)C2)c1 (centres unmarked) [GSK1379721] | 19%
66 | CS(=O)(=O)c1ccc(-c2c(-c3ncn[nH]3)sc(N3CCOCC3)c2C#N)cc1 | 14%
67 | Cn1ccc2ncnc(Oc3cccc(C(=O)Nc4ccccc4)c3)c21 | 0%
68 | CCn1c(-c2ccccn2)nc2cnccc21 [SB-736398] | 1%
